Laboratory results from PubChem BioAssay (NCI).
About 79,000 compounds went through this panel and 15% of them were active in at least one assay; those are over-represented in the sample as a whole. Rule as the data show it: active = growth inhibition above about 70%; inactive = the rest.

Experiments:
[1] = NCI Yeast Anticancer Drug Screen. Data for the rad50 strain (AID 155);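 also: 0% = growth of vehicle-only cultures of the same strain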; conditions: S. cerevisiae rad50 strain growth inhibition; at 50.0 µM; active compounds read high
Summary of the method: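 Vehicle-treated cultures provide the reference for the growth inhibition reported for compound-exposed, repair-deficient yeast.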

[2] = NCI Yeast Anticancer Drug Screen. Data for the mec2-1 strain (AID 157); conditions: S. cerevisiae mec2-1 strain, at 50.0 µM, active compounds read high
Summary of the method: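 mec2-1 yeast strain, carrying an alteration in DNA damage repair or cell cycle control, was exposed to compounds; growth inhibition was measured relative to vehicle-treated controls.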

[3] = NCI Yeast Anticancer Drug Screen. Data for the sgs1 mgt1 strain (AID 161);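 also: 0% = growth of cultures given vehicle only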; conditions: S. cerevisiae sgs1 mgt1 strain, at 50.0 µM, active compounds read high
Summary of the method: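 Yeast cells carrying a defined DNA-repair defect were exposed to test compounds. Growth inhibition was measured relative to vehicle-treated controls.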

[4] = NCI Yeast Anticancer Drug Screen. Data for the cln2 rad14 strain (AID 165);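 also: 0% = growth equal to vehicle treated cultures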; conditions: S. cerevisiae cln2 rad14 strain, at 50.0 µM, active compounds read high
Summary of the method: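 Yeast carrying cln2 and rad14 alterations (cell cycle control and DNA damage repair) were exposed to compounds. Growth inhibition was measured against vehicle-treated controls.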

[5] = NCI Yeast Anticancer Drug Screen. Data for the bub3 strain (AID 167); conditions: S. cerevisiae bub3 mutant strain, at 50.0 µM, active compounds read high
Summary of the method: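 Mutant yeast screening strain plus compound; vehicle-treated cultures serve as the 0% inhibition reference.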

[6] = NCI Yeast Anticancer Drug Screen. Data for the mlh1 rad18 strain (AID 175); conditions: S. cerevisiae mlh1 rad18 strain growth inhibition; at 50.0 µM; active compounds read high
Summary of the method: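 Growth inhibition of the yeast strain was measured after compound exposure and expressed relative to vehicle-treated controls. The strain carries defined defects in DNA damage repair.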

Measured: growth inhibition

COC1=c2\cccc\c2=c2/cccc/c2=c2\cccc\c2=N\1
inactive: [1] 17.4% | [2] 13.1% | [3] 11.4% | [4] 12.2% | [5] 13.4% | [6] 17.5%

CN(C)CC1CCC2=C(C1=O)C(c1ccccc1)C1=C(CCC(CN(C)C)C1=O)O2 (stereo unspecified)
inactive: [1] 1.55% | [2] 2.1% | [3] -1.7% | [4] 13.4% | [5] 4.3% | [6] 3.7%

CCCCCCCCCO
inactive: [1] 13.7% | [2] -4.8% | [3] 19.9% | [4] 11.3% | [5] 12.8% | [6] 19.3%

CC(=O)Nc1ccc([N+](=O)[O-])cc1Cl
inactive: [1] 27.6% | [2] 16.9% | [3] 16.8% | [4] -3.15% | [5] 5.1% | [6] 26.4%

COC(=O)c1cc(C(=O)OC)c(C/C(=N/NC(N)=S)C(=O)Nc2ccc(Cl)c(Cl)c2)nc1C/C(=N/NC(N)=S)C(=O)Nc1ccc(Cl)c(Cl)c1
inactive: [1] 28.4% | [2] 14.9% | [3] 7.1% | [4] 34.2% | [5] 32.7% | [6] 44%

Fc1c(F)c(F)c(-c2nnc(-c3c(F)c(F)c(F)c(F)c3F)o2)c(F)c1F
inactive: [1] -2.45% | [2] 2.75% | [3] -8.75% | [4] -56.8% | [5] 9.3% | [6] 4.25%

O=c1c2ccccc2[nH]c2c(O)c3c(=O)c4ccccc4[nH]c3cc12
inactive: [1] -8.6% | [2] -2.05% | [3] 3.9% | [4] -4.4% | [5] 3.15% | [6] 4.05%

Cc1c(C)c(C)c2cc3c(C)c(C)c(C)c(C)c3cc2c1C
inactive: [1] -4.55% | [2] -1.9% | [3] -8.5% | [4] -2.35% | [5] 6.45% | [6] -11.6%

CCOC(=O)c1ccc(N2C(=S)N(C(=O)c3ccccc3)C(=Nc3ccccc3)C2=Nc2ccccc2)cc1
inactive: [1] 11.2% | [2] 3.15% | [3] 5.25% | [4] 1.35% | [5] 3.85% | [6] -37.4%

CCCCCc1cc[n+](CC(=O)c2ccccc2)cc1
inactive: [1] 4.45% | [2] 0.7% | [3] -12.1% | [4] -62.7% | [5] -10.4% | [6] 12.8%

O=C1CSC(=S)N1
inactive: [1] -8.05% | [2] -7.9% | [3] 13.3% | [4] 10.8% | [5] -7.15% | [6] 20.9%

O=C1Cc2ccccc2C(=O)N1
inactive: [1] 23% | [2] 22.3% | [3] 27.3% | [4] 7.4% | [5] 4.8% | [6] 16.4%

CN(C)CCC(CCN(C)C)=NO
inactive: [1] -37.2% | [2] -49.1% | [3] 3.4% | [4] 15.5% | [5] -31.4% | [6] -12.1%

COC(=O)/C=C(C)/C=C/c1cc(C(C)=O)c(C)o1
inactive: [1] -2.25% | [2] -2.95% | [3] 7.85% | [4] -12.3% | [5] 29.6% | [6] -7.05%

O=C(O)c1c2c(nc3ccccc13)Cc1ccccc1-2
inactive: [1] 1% | [2] -0.75% | [3] 10.1% | [4] -0.2% | [5] 17.3% | [6] -39.8%

CC(C)(C(=O)c1cccnc1)c1cccnc1
inactive: [1] 4.25% | [2] -9.25% | [3] 17.1% | [4] 2.3% | [5] 17.1% | [6] 12.7%

Cc1[nH]c(=O)[nH]c(=O)c1C
inactive: [1] 4.05% | [2] -36.1% | [3] 1.8% | [4] 27.4% | [5] -11.9% | [6] 7.35%

COc1ccc(-c2cn3c([nH]c(=O)c4cc(Br)ccc43)c2C#N)cc1
inactive: [1] 5.55% | [2] -5.3% | [3] -3.7% | [4] -5.25% | [5] 2.2% | [6] 16.1%

CCOC(=O)c1ccc(Nc2nc3ccccc3o2)cc1
inactive: [1] 5% | [2] -7.6% | [3] 9.05% | [4] -14.2% | [5] -0.95% | [6] 1.7%

N#CCCNCCNCCC#N
inactive: [1] -30.8% | [2] -2.25% | [3] -18.1% | [4] -68.2% | [5] -26.1% | [6] -26.4%

CC(C)CC(=O)c1ccccn1
inactive: [1] -10.1% | [2] -30.9% | [3] -16.1% | [4] 7.95% | [5] -19% | [6] -0.35%
